Bioassay records (PubChem BioAssay)
Mcl1 Noxa PPI – Mcl-1/Noxa binding inhibitors, primary screen, biochemical, TR-FRET, 1536-well | Induced myeloid leukemia cell differentiation protein Mcl-1 (Homo sapiens), Q07820 | TR-FRET Mcl-1/Noxa peptide binding, 2 h | inhibition, % at 21.7 µM | 1.5% of 220,000 active;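 active means compounds that cut the protein-peptide binding signal by more than 50% relative to plate controls in a single-dose test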;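 further: His-tagged Mcl-1 with rhodamine Noxa BH3 peptide and terbium anti-His antibody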
Target sequence (Q07820 whole entry, looked up): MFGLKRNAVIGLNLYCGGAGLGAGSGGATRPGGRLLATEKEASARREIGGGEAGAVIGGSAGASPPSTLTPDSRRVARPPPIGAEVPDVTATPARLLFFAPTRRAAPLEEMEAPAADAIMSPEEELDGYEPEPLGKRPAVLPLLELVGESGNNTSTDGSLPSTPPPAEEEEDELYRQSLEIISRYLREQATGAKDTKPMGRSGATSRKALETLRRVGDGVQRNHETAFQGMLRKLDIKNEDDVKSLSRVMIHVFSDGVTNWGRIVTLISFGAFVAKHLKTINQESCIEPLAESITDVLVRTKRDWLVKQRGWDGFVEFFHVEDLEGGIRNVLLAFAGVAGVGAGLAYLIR
Bim-Mcl-1 – inhibitors of Bim peptide binding to Mcl-1, primary screen, biochemical, bead-based flow cytometry, multiplex | Bim peptide-Mcl-1 binding | Induced myeloid leukemia cell differentiation protein Mcl-1 (Homo sapiens), Q07820 | 0.1% of 190,000 active | inhibition, % at 10 µM; in the data active means inhibition above about 40%
Mcl1-Bid inh – Mcl-1/Bid binding inhibitors, primary screen, biochemical, TR-FRET, 1536-well; Induced myeloid leukemia cell differentiation protein Mcl-1 (Homo sapiens), Q07820; TR-FRET Mcl-1/Bid-Dy647 peptide binding; inhibition, % at 21.7 µM; 0.97% of 220,000 active;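 active means compounds that cut the binding signal by more than half at the single screening dose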;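 further: His-tagged Mcl-1 with europium anti-His antibody binding Bid BH3 peptide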
MCL1 BIM primary – inhibitors of MCL1 binding to BIM-BH3, primary screen, biochemical, fluorescence polarization; Induced myeloid leukemia cell differentiation protein Mcl-1 (Homo sapiens), Q07820; GST-MCL1 / FITC-Bim-BH3 fluorescence polarization; inhibition, % at 10.9 µM; 0.68% of 320,000 active;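 active means inhibition above the mean inhibition of all tested compounds plus 3 SD, set per campaign, cut at about 40% in these data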;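 further: higher means more loss of mP so more displacement of Bim peptide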
GLD-1 RNA inh – GLD-1/TGE RNA complex disruptors, primary screen, biochemical, fluorescence polarization; Female germline-specific tumor suppressor gld-1 (Caenorhabditis elegans), Q17339; purified GLD-1 + fluorescein TGE RNA; inhibition, % at 5.96 µM; 0.44% of 320,000 active; AID 2280, 2010;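 active means percent inhibition above a per-plate cutoff, the plate mean of test compounds plus 3 SD, cut at about 30% in these data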
Bcl-xL primary – inhibitors of human Bcl-xL, primary screen, biochemical, fluorescence polarization, HTS. GST-Bcl-xL / FITC-Bim BH3 peptide fluorescence polarization. inhibition, % at 10.9 µM. 0.7% of 320,000 active;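 active means inhibition above the mean of all tested compounds plus 3 SD, cutoff set per campaign, cut at about 30% in these data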;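 further: inhibitors lower millipolarization by displacing the labeled peptide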
Target sequence (Q07817 whole entry, looked up): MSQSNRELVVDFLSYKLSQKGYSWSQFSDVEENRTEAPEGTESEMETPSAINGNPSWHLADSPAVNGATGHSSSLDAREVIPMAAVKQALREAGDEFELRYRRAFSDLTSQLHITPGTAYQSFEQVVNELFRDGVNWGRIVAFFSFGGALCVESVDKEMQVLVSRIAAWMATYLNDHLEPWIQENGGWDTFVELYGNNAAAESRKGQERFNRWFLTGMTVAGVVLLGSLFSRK
Of the large screens only hits and unclear results are named; the others gave an inactive call; ! = a repeat was not active. Most compounds without a hit are left out; they make up all but 2.3% or so of the library.

C=CCSc1nc2c(sc3nc(C)cc(C)c32)c(=O)[nH]1	Mcl1 Noxa PPI 57
Nc1c(C(=O)OCC(=O)NCc2ccccc2)[nH]c(=O)[nH]c1=O	none (no result: Bim-Mcl-1)
COc1ccccc1NC(=O)Cn1c(C)nc2c(sc(=S)n2Cc2ccco2)c1=O	none (no result: Mcl1 Noxa PPI, Bim-Mcl-1, Mcl1-Bid inh)
CC(C)c1ccc(C(O)P(=O)(OC2CCCCC2)OC2CCCCC2)cc1 (stereo unspecified)	Bcl-xL primary 35.2 (no result: Bim-Mcl-1)
COc1ccc(CCN2CC(C(=O)NCc3cccc4[nH]ccc34)CCC2=O)cc1 (stereo unspecified)	none (no result: Mcl1 Noxa PPI, Bim-Mcl-1, Mcl1-Bid inh)
NC1=NC(=O)C2(COC(c3cccnc3)OC2)S1 (stereo unspecified)	Bcl-xL primary 86
COc1ccc(CNC(=O)COC(=O)c2cc(C)nc3ccccc23)cc1	none (no result: Mcl1 Noxa PPI, Bim-Mcl-1, Mcl1-Bid inh, MCL1 BIM primary, Bcl-xL primary)
CCN1C(=O)/C(=C2\SC(=S)N(NC(=O)c3ccccc3O)C2=O)c2ccccc21	Mcl1 Noxa PPI 65.4 (no result: Bim-Mcl-1)
COc1ccc([C@@H]2[C@@H]3C(=O)N(C(C)(C)C)C(=O)[C@@H]3[C@]3(Cc4ccc(Cl)cc4)C(=O)N(c4cccc(F)c4)C(=O)N23)cc1	none (no result: Mcl1 Noxa PPI, Bim-Mcl-1, Mcl1-Bid inh)
CCN(CC)C(=O)c1sc(NC(=O)c2cc(-c3ccc(C)s3)nc3ccccc23)c(C(=O)OC)c1C	Mcl1 Noxa PPI 61
O=C(CCc1ccccc1)NCc1ccccc1	none
CC(C)N(C)Cc1nnnn1CC(=O)N(C)Cc1ccc(F)cc1	none (no result: Mcl1 Noxa PPI, Bim-Mcl-1, Mcl1-Bid inh)
COc1ccc(NC(=O)c2ccco2)cc1NC(=O)c1ccco1	Bim-Mcl-1 41.0
COc1ccc2c(c1)CC/C(=C\Nc1ccc3c(c1)OCO3)C2=O	Mcl1 Noxa PPI 73
CCCCSc1cc(C)nc(N)n1	Mcl1-Bid inh 79 (no result: Bim-Mcl-1)
Nc1nccnc1C(=O)OCC(=O)NCCc1ccc(S(N)(=O)=O)cc1	Bcl-xL primary 35 (no result: Mcl1 Noxa PPI, Bim-Mcl-1, Mcl1-Bid inh)
CCN1C/C(=C/c2sccc2C)c2nc3ccccc3c(C(=O)O)c2C1	none (no result: Bim-Mcl-1)
Cc1ccc(S(=O)(=O)N2CCN(C3CCC(c4ccccc4)CC3)CC2)cc1 (stereo unspecified)	none
O=c1c2ccccc2c(C=NC2CCN(Cc3ccccc3)CC2)c(O)n1Cc1ccc2c(c1)OCO2	none
Cc1ccc(C(c2c(O)nc3n(c2=O)CCS3)c2c(O)nc3n(c2=O)CCS3)cc1	none
COc1ccc(-n2c(O)c(/C=N/NS(=O)(=O)c3ccc(C)cc3)c3ccccc3c2=O)cc1OC	Bcl-xL primary 48
COc1ccc(C2=CC(c3ccc(Cl)cc3)n3cnnc3N2)cc1OC (stereo unspecified)	MCL1 BIM primary 62.4, GLD-1 RNA inh 44.0, Bcl-xL primary 58.7
N/C(=N\N=C/c1ccc(F)cc1)N/N=C\c1ccc(F)cc1	none (no result: Mcl1 Noxa PPI, Bim-Mcl-1, Mcl1-Bid inh)
Cc1ccc(-n2[nH]c(C)c(C=Nc3ccc4[nH]c(=O)[nH]c4c3)c2=O)cc1	Mcl1 Noxa PPI 62.2
Cc1ccc(C2OC34CCCCCC3C(C#N)(C(=N)O4)C2(C#N)C#N)cc1 (stereo unspecified)	none
NS(=O)(=O)c1cccc(NC(=O)Cn2cc(C(F)(F)F)cc(Cl)c2=O)c1	none (no result: Bim-Mcl-1)
COc1ccc(C2C=C(c3cccs3)Nc3nc(CCCO)nn32)cc1 (stereo unspecified)	MCL1 BIM primary active, GLD-1 RNA inh 144, Bcl-xL primary 176
COc1cc2c(cc1NC(=O)CSc1nccn1C)oc1ccccc12	Mcl1 Noxa PPI 57
O=C(Nc1cccc(-n2cnnn2)c1)c1ccc(C(F)(F)F)cc1	none (no result: Mcl1 Noxa PPI, Bim-Mcl-1, Mcl1-Bid inh)
Nc1ccc(C(=O)Nc2nc3ccccc3s2)cc1	none
Cc1cc(N2CCOCC2)nc2ccc(Cl)cc12	none (no result: Mcl1 Noxa PPI, Bim-Mcl-1, Mcl1-Bid inh)
O=C(C[n+]1cccc(Br)c1)c1ccc(-c2ccccc2)cc1	none (no result: Mcl1 Noxa PPI, Bim-Mcl-1, Mcl1-Bid inh)
Cc1cc(C2C(C#N)=C(N)OC3=C2C(=O)CCC3)c(C)s1 (stereo unspecified)	none
O=C(Nc1cccc(Cl)c1)c1cc(N=Nc2ccc([N+](=O)[O-])cc2Cl)ccc1O	Mcl1 Noxa PPI 109, Mcl1-Bid inh 100 (no result: Bim-Mcl-1)
O=S(=O)(c1ccccc1)N1N=C(c2ccc(Br)cc2)CC1c1ccco1 (stereo unspecified)	none (no result: Mcl1 Noxa PPI, Bim-Mcl-1, Mcl1-Bid inh)
N/C(=N\N=C/c1ccc(Br)cc1)N/N=C\c1ccc(Br)cc1	Bim-Mcl-1 40
COc1ccc(/C=C2/C(=O)N(c3nc4ccccc4s3)N=C2CSc2ccc(Cl)cc2)cc1	Mcl1 Noxa PPI 91, Mcl1-Bid inh 51
N#CC(C(=O)Nc1ccc(Cl)c(Cl)c1)=C1Nc2ccccc2N1	Mcl1 Noxa PPI 73, Mcl1-Bid inh 53
Cc1ccc2[nH]c3c(=O)n(CC(=O)N4CCN(C)CC4)ncc3c2c1	none (no result: Mcl1 Noxa PPI, Bim-Mcl-1, Mcl1-Bid inh)
Cc1ccc(S(=O)(=O)N2CCCCC2C(=O)O)s1 (stereo unspecified)	none
CCC1(CC)NC(=O)N(CC(=O)OCC(=O)Nc2ncc(Cl)cc2Cl)C1=O	none (no result: Mcl1 Noxa PPI, Bim-Mcl-1, Mcl1-Bid inh)
CC(=O)c1ccc(-c2ccc(C(=O)N(C)Cc3nc4ccccc4c(=O)[nH]3)o2)cc1	none (no result: Mcl1 Noxa PPI, Bim-Mcl-1, Mcl1-Bid inh)
COC(=O)N/N=C/c1cc(N=Nc2ccccc2Cl)ccc1O	Mcl1 Noxa PPI 88 (no result: Bim-Mcl-1)
Cc1nc2ccc(NC(=O)NC(=O)c3c(Cl)cccc3Cl)cc2o1	Bcl-xL primary 43.1 (no result: Bim-Mcl-1)
CCc1ccc(C2C(C#N)=C(N)SC(N)=C2C#N)s1	none
O=c1c(C(c2ccc(O)cc2)c2c(O)nc3n(c2=O)CCCS3)c(O)nc2n1CCCS2	Mcl1 Noxa PPI 52
COc1cccc(NC(=O)CN(C)C(=O)c2c(C)noc2C)c1	none (no result: Mcl1 Noxa PPI, Bim-Mcl-1, Mcl1-Bid inh)
O=C(COC(=O)c1ccc2ccccc2n1)NC1CCCCC1	none (no result: Mcl1 Noxa PPI, Bim-Mcl-1, Mcl1-Bid inh)
O=c1cc2c(=O)oc3cc(O)c(O)oc3c2c(O)c1O	Mcl1 Noxa PPI 89 (no result: Bim-Mcl-1, MCL1 BIM primary, GLD-1 RNA inh, Bcl-xL primary)
